Results published in PubChem BioAssay (NCI).
Compounds without any hit were thinned out: in the full panel of roughly 83,000, 20% have a hit.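 Step 1: grow cells in 96-well plates. Step 2: add test compound at a single concentration. Step 3: incubate 48 h. Step 4: record percent growth.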 The source made the active and inactive calls. How the source made its calls: active means growth percent below 10; inactive means the rest.

Tests used:
Assay in all cases: NCI-60 one-dose screen, 48 h (100 = growth as untreated, 0 = no growth, -100 = all killed)
Conditions in all cases: 10 µM unless noted
T-47D breast = test system: T-47D breast
BT-549 breast = test system: BT-549 breast
MDA-MB-435 melanoma = test system: MDA-MB-435 melanoma
SW-620 colon = test system: SW-620 colon
MCF7 breast = test system: MCF7 breast
HCT-116 colon = test system: HCT-116 colon
HCC-2998 colon = test system: HCC-2998 colon
KM12 colon = test system: KM12 colon

Measured: growth

O=C(c1cccc(F)c1)n1ccc2cc(NC(=S)Nc3cccnc3)ccc21
inactive: T-47D breast 93.7% | BT-549 breast 97.6% | MDA-MB-435 melanoma 99% | SW-620 colon 93.8% | MCF7 breast 85.7% | HCT-116 colon 105% | HCC-2998 colon 99.7% | KM12 colon 97.9%

COc1cc2c3c(n(CCCNC4CCCCC4)c(=O)c2cc1OC)-c1cc2c(cc1C3=O)OCO2
inactive: T-47D breast 91.5% | BT-549 breast 78.2% | MDA-MB-435 melanoma 102% | HCC-2998 colon 73.3% | KM12 colon 57.4%
active: SW-620 colon -76.8% | MCF7 breast -78.1% | HCT-116 colon -72.3%

O=c1cc(-c2ccccc2)nc2sc(-c3c[nH]c4ccc(F)cc34)nn12
inactive: T-47D breast 27.2% | BT-549 breast 56.7% | MDA-MB-435 melanoma 63.7% | SW-620 colon 60.9% | MCF7 breast 57.9% | HCT-116 colon 57.2% | HCC-2998 colon 83.4% | KM12 colon 84.2%

C/C(=N\NC(=O)CSc1nc2sc3c(c2c(=O)n1-c1ccccc1)CCC(C)C3)c1ccc(Cl)cc1 (stereo not given)
inactive: T-47D breast 46.4% | BT-549 breast 36.8% | MDA-MB-435 melanoma 30.1% | SW-620 colon 31.6% | MCF7 breast 14% | HCT-116 colon 26.6% | HCC-2998 colon 45.4% | KM12 colon 25.1%

Cc1ccc(-c2cc(-c3cccc4ccccc34)n3c(n2)nc2ccccc23)cc1
inactive: T-47D breast 54.1% | BT-549 breast 69.1% | MDA-MB-435 melanoma 65% | SW-620 colon 45.2% | MCF7 breast 22.6% | HCT-116 colon 43.4% | HCC-2998 colon 92% | KM12 colon 78.9%

Clc1ccc(-c2nc3ccc(/C(=N\N=C\c4ccccc4)c4ccccc4)cc3[nH]2)cc1
inactive: T-47D breast 70.7% | BT-549 breast 92.5% | MDA-MB-435 melanoma 88.9% | SW-620 colon 91.2% | MCF7 breast 78.3% | HCT-116 colon 84.5% | HCC-2998 colon 103% | KM12 colon 82.3%

Oc1ccc(CSc2nnc(-c3ccncc3)o2)c2cccnc12
inactive: T-47D breast 15.8% | BT-549 breast 23.7% | MDA-MB-435 melanoma 13.4% | SW-620 colon 16.4% | HCC-2998 colon 30.2% | KM12 colon 14.2%
active: MCF7 breast 4.01% | HCT-116 colon 8.9%

CCNCCCn1c2c(c3cc(OC)c(OC)cc3c1=O)C(=O)c1cc(OC)cnc1-2
inactive: BT-549 breast 27.3% | MDA-MB-435 melanoma 38% | SW-620 colon 37.1% | HCC-2998 colon 43.4% | KM12 colon 45.4%
active: T-47D breast -0.933% | MCF7 breast 8.05% | HCT-116 colon 0.589%

Cc1ccc(NC(=O)c2cccc(CN3CCN(C)CC3)c2)cc1Oc1ccc(-c2[nH]nc3ncnc(N)c23)cc1
inactive: T-47D breast 82.6% | BT-549 breast 95.8% | MDA-MB-435 melanoma 56.3% | SW-620 colon 48.6% | MCF7 breast 41.4% | HCT-116 colon 57.4% | HCC-2998 colon 99.4% | KM12 colon 37.4%

C=CCn1c(SCC(=O)Nc2ccc(OC)cc2)nnc1-c1ccc(Cl)cc1
inactive: T-47D breast 95.5% | BT-549 breast 106% | MDA-MB-435 melanoma 90.1% | SW-620 colon 99.1% | MCF7 breast 94.9% | HCT-116 colon 91.2% | HCC-2998 colon 99.6% | KM12 colon 92.4%

NS(=O)(=O)c1ccc(-n2cc(CC=O)nn2)cc1
inactive: T-47D breast 102% | BT-549 breast 111% | MDA-MB-435 melanoma 102% | SW-620 colon 109% | MCF7 breast 93.6% | HCT-116 colon 108% | HCC-2998 colon 97.9% | KM12 colon 112%

COc1cc(/C=N/Nc2ccnc3cc(Cl)ccc23)cc(OC)c1O
active: T-47D breast -56.5% | MDA-MB-435 melanoma -85.9% | SW-620 colon -30.4% | MCF7 breast -72.3% | HCT-116 colon -68.7% | HCC-2998 colon -81.9% | KM12 colon -53.8%
inactive: BT-549 breast 103%

N#Cc1c(-c2ccccc2)cc(-c2c[nH]c3ccccc23)nc1-c1c[nH]c2ccccc12
inactive: T-47D breast 86.7% | BT-549 breast 94.7% | MDA-MB-435 melanoma 103% | SW-620 colon 102% | MCF7 breast 95% | HCT-116 colon 103% | HCC-2998 colon 93.6% | KM12 colon 103%

Cn1ccnc1C(=O)/C=C/c1ccc(C(=O)Nc2ccc(NC(=O)CCNC(=O)c3csc(Br)n3)cc2)cc1
inactive: T-47D breast 58.9% | BT-549 breast 65.4% | MDA-MB-435 melanoma 44.2% | SW-620 colon 14.1% | MCF7 breast 17.7% | HCT-116 colon 20.5% | HCC-2998 colon 106% | KM12 colon 33.3%

CN1CCN(c2ccc(C(=O)/C=C/c3ccc(Cl)c(C(F)(F)F)c3)cc2)CC1
inactive: T-47D breast 29.6% | BT-549 breast 109% | MDA-MB-435 melanoma 13.7% | HCT-116 colon 16.1% | HCC-2998 colon 33.7% | KM12 colon 27.3%
active: SW-620 colon 1.29% | MCF7 breast 7.85%

COc1ccc(-c2cc(-c3cccc4ccccc34)n3c(n2)nc2ccccc23)cc1
inactive: T-47D breast 24.2% | BT-549 breast 69.9% | MDA-MB-435 melanoma 53.4% | SW-620 colon 40.6% | MCF7 breast 19.6% | HCT-116 colon 37.9% | HCC-2998 colon 88.3% | KM12 colon 62.4%

O=C(COc1ccc(/C=C2\SC(=O)NC2=O)cc1)Nc1ccc(C(=O)/C=C/c2cc3ccccc3nc2Cl)cc1
inactive: T-47D breast 54.7% | BT-549 breast 67.7% | MDA-MB-435 melanoma 13.6% | SW-620 colon 88.7% | HCC-2998 colon 64.6% | KM12 colon 59.5%
active: MCF7 breast -4.07% | HCT-116 colon -57.2%

O=C(NNc1nc2cc(F)cc(F)c2n2cccc12)c1ccncn1
active: T-47D breast -1.57% | MCF7 breast 4.99%
inactive: BT-549 breast 12.2% | MDA-MB-435 melanoma 26.3% | SW-620 colon 20.8% | HCT-116 colon 18.6% | HCC-2998 colon 57.5% | KM12 colon 21.6%

CCCCCCNC(=O)Oc1ccc(/C(=C(/C)c2ccc(OC)cc2)c2ccc(OCCN3CCCC3)cc2)cc1
inactive: T-47D breast 59.7% | BT-549 breast 84.3% | MDA-MB-435 melanoma 74.4% | SW-620 colon 62.6% | MCF7 breast 18.2% | HCT-116 colon 31.4% | HCC-2998 colon 87.9% | KM12 colon 82%

O=C(CSc1ccc(-c2nc3ccccc3[nH]2)cn1)N1CCN(c2ccccc2F)CC1
inactive: T-47D breast 16.7% | BT-549 breast 27.8% | MDA-MB-435 melanoma 53.9% | SW-620 colon 106% | MCF7 breast 55.7% | HCT-116 colon 68.1% | HCC-2998 colon 96.5% | KM12 colon 68.8%

CC1(COc2ccc3ncc(C#Cc4cncc(C(=O)Nc5cc(C(C)(C)C)on5)c4)n3n2)COC1
inactive: T-47D breast 32.5% | BT-549 breast 81.3% | MDA-MB-435 melanoma 50% | SW-620 colon 38.2% | MCF7 breast 40.5% | HCT-116 colon 17.9% | HCC-2998 colon 49.7% | KM12 colon 15%

COc1ccc(C2C(C#N)=C(N)Oc3c2sc2ccc(C)cc32)cc1 (stereo not given)
inactive: T-47D breast 32.7% | BT-549 breast 26.8% | SW-620 colon 13.9% | MCF7 breast 19.2% | HCT-116 colon 22.1% | HCC-2998 colon 53.2% | KM12 colon 24.2%
active: MDA-MB-435 melanoma -26.4%

O=C1[C@@H]2Cc3c([nH]c4ccccc34)[C@H](c3c(Cl)cccc3Cl)N2C(=O)CN1C1CCN(Cc2ccccc2)CC1
active: MDA-MB-435 melanoma -61.8% | MCF7 breast 1.17% | HCT-116 colon -32.8%
inactive: T-47D breast 76.8% | BT-549 breast 29.4% | SW-620 colon 10.6% | HCC-2998 colon 10.6% | KM12 colon 30.2%

O=C1c2c(O)cc(O)cc2O[C@@H](c2ccc(O)cc2)[C@@H]1c1c(O)cc(O)c2c(=O)cc(-c3ccc(O)c(O)c3)oc12
inactive: T-47D breast 105% | BT-549 breast 98.3% | MDA-MB-435 melanoma 110% | SW-620 colon 107% | MCF7 breast 99.9% | HCT-116 colon 100% | HCC-2998 colon 111% | KM12 colon 97.1%

CNC(=O)c1cc(Oc2ccc3nc(NC(=O)c4cccc(C(F)(F)F)c4)sc3c2)ccn1
inactive: T-47D breast 96.9% | BT-549 breast 105% | MDA-MB-435 melanoma 95.1% | SW-620 colon 105% | MCF7 breast 85.6% | HCT-116 colon 94.1% | HCC-2998 colon 109% | KM12 colon 102%

O=C(Nc1cccc(Cl)c1)Nc1nc2ccc([N+](=O)[O-])cc2s1
active: T-47D breast -11.7% | BT-549 breast -28.7% | MDA-MB-435 melanoma -8.69% | SW-620 colon 3.71% | MCF7 breast 4.68% | HCT-116 colon 0.143% | HCC-2998 colon 5.59% | KM12 colon 0.174%

O=C(O)c1ccc(-n2cc(CNc3ccc(Cl)cc3)c(-c3ccc(F)cc3)n2)cc1
inactive: T-47D breast 91.4% | BT-549 breast 101% | MDA-MB-435 melanoma 98.1% | SW-620 colon 106% | MCF7 breast 80.1% | HCT-116 colon 82.7% | HCC-2998 colon 112% | KM12 colon 104%

CC(C)(C)OC(=O)N1CCN(S(=O)(=O)/N=C2\NC(=O)NC2=C(Cl)Cl)CC1
inactive: T-47D breast 75.3% | BT-549 breast 101% | MDA-MB-435 melanoma 103% | SW-620 colon 34.3% | MCF7 breast 79.7% | HCT-116 colon 98% | HCC-2998 colon 75% | KM12 colon 107%

C=CCn1c(SCC(=O)Nc2cccc(C(=O)/C=C/c3cc(OC)c(OC)c(OC)c3)c2)nc2ccccc2c1=O
inactive: T-47D breast 66.4% | BT-549 breast 75.9% | MDA-MB-435 melanoma 21.7% | MCF7 breast 18.2% | HCC-2998 colon 82.5% | KM12 colon 46.3%
active: SW-620 colon 3.18% | HCT-116 colon -26.4%

O=C1[C@@H]2Cc3c([nH]c4ccccc34)[C@H](c3c(Cl)cccc3Cl)N2C(=O)CN1C1CCN(Cc2c(F)cccc2F)CC1
inactive: T-47D breast 94.9% | BT-549 breast 80.4% | MDA-MB-435 melanoma 85.1% | SW-620 colon 72.1% | MCF7 breast 40.4% | HCT-116 colon 15.7% | HCC-2998 colon 63.8% | KM12 colon 74.5%
